# FMDV antiviral – antivirals against foot and mouth disease virus; Potency, µM (highest dose often 57.9 µM), without a hit: at the highest dose activity change, negative = inhibition, most hits filed as inhibitors; AID 1159524; 1.2% of 410,000 active; FMDV antiviral cell-based qHTS; calls by dose curve; tested in HEK293T cells; further: read-out not given here; potency means the concentration at half of the fitted maximal effect; on the % scale 0 is the no-effect control and ±100 the full control effect; nearly all actives have a fitted effect of over 45% in size
# LASV entry inh – Lassa virus entry inhibition. Lassa virus pseudotype entry inhibition, cell reporter. Potency, µM (series often up to 37.9 µM), for the others: at the top dose activity change, negative = inhibition, usual class: inhibitors. 1.2% of 300,000 active. AID 540256; calls by dose curve; tested in HEK293 cells; further: potency means the concentration at half of the fitted maximal effect; on the % scale 0 is the no-effect control and ±100 the full control effect; nearly all actives have a fitted effect of over 50% in size
# MARV entry inh – inhibitors of Marburg virus binding or cell entry; Marburg virus pseudotyped entry inhibition, cell reporter; Potency, µM (highest dose often 37.8 µM), without a hit: at the top dose activity change, negative = inhibition, most hits filed as inhibitors; 1.8% of 300,000 active; AID 540276; calls by dose curve; tested in HEK293 cells; further: potency means the concentration at half of the fitted maximal effect; on the % scale 0 is the no-effect control and ±100 the full control effect
# Shiga inhibitor – inhibitors of Shiga toxin in Vero cells; Vero cells, Shiga toxin protein synthesis inhibition reporter; inhibition, % at 38.7 µM; 9.2% of 290,000 active; AID 2315; in the data active means inhibition mostly above about 28%, no sharp cut-off; inactive means mostly below about 43%; further: 0% is about no effect
# HCV inhibitor – HCV inhibition. Huh7.5.1 HCVcc-Cre infection, luciferase reporter, 44 h. Potency, µM (highest dose often 41.8 µM), for the others: at the highest dose activity change, negative = inhibition, hits mostly inhibitors. 3.4% of 340,000 active; active means well fitted inhibition curve with a large enough effect; inconclusive means small, poorly fitted or top-dose-only effect, or another doubt; inactive means no such curve, though single readings can be large or run the other way; further: potency means the concentration at half of the fitted maximal effect; on the % scale 0 is the no-effect control and ±100 the full control effect
#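 Cells (1,000/well) were plated 4 h before compound, then infected with HCVcc-Cre virus (~0.5 moi). After 44 h further culture, infection was read as luciferase luminescence following a 15 min substrate incubation at room temperature.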
# Cycloheximide cs – affects cycloheximide protein synthesis inhibition readout, counter-screen; cell reporter, cycloheximide protein synthesis inhibition counterscreen; max response, %; 12% of 300,000 active; in the data active means max response mostly above about 13%, no sharp cut-off; inactive means mostly below about 14%; further: read at 38.3 µM for the half of the compounds with a filed dose; 0% is about no effect
# Active calls of the source: *; u = inconclusive; x = not tested or not shown; ! = not active in a repeat; [ ] = dose if it differs, or a comment. Sampled rows, rich in hits. Any-hit rate of the full collection: about 13%.
SMILES,FMDV antiviral,LASV entry inh,MARV entry inh,Shiga inhibitor,HCV inhibitor,Cycloheximide cs
COc1ccc(Br)cc1C(=O)Nc1cccc2ccc(C)nc12,-8%,9%[46.1 µM],8%[46.1 µM],x,x,x
O=C(/C=C/c1c(Cl)nc2ccccn12)N1CCCCC1,43%,2%,-5%[46.1 µM],49,-22%,39*
COc1ccc(NC(=O)COc2ccc3c(c2)OCO3)cc1,16%,-10%[46.1 µM],10%[46.1 µM],32,u,8
COc1ccc(CNC(=O)C2CC(c3cccc(OC)c3)=NO2)cc1 (centres undefined),-17%,u,1%,8,12%,3
Cc1ccccc1CN1CCN(CC(=O)NCCCN2CCN(c3ccc(F)cc3)CC2)C1=O,-20%,-22%,u,-18,10µM*,-5
CCOC(=O)c1c(C)[nH]c(C(=O)COC(=O)C2(C)CC2(Cl)Cl)c1C (centres undefined),-16%,5%,u,49,-19%,53*
COc1ccc(-c2cc3cc(OC)c(OC)cc3c(C)n2)cc1,30%,-2%,-16%[46.1 µM],75*,14µM*,34*
Cc1cc(-c2ccnc(-n3ncc(C(=O)NCC4CCCN(C)C4)c3C3CC3)n2)c(C)s1 (centres undefined),-3%,x,x,x,x,x
O=C(OCc1cccc([N+](=O)[O-])c1)c1ccc[nH]c1=O,-1%,17%[46.1 µM],4%[46.1 µM],18,5%,-5
Cc1cc(NC(=O)c2ccc([N+](=O)[O-])cc2Cl)ccc1NC(=O)c1ccco1,2%,-3%,25%,-13,7.9µM*,-2
Cc1ccc(C)c(NC(=O)CCC(=O)N/N=C/c2ccc[nH]2)c1,-9%,18µM*,u,13,3.5µM*,-2
Cc1n[nH]c(=O)c2c(NC(=O)COC(=O)COc3cccc(Br)c3)oc(C)c12,-10%,-13%,19%,x,8%,x
COc1ccc(/C=N/Nc2ncnc3c2[nH]c2ccc(C)cc23)c(OC)c1OC,0%,u,-16%[46.1 µM],15,u,-1
CCOC(=O)c1[nH]c(C)c(C(=O)NCc2ccco2)c1C,-15%,x,x,-12,3%,0
CCOC(=O)C1=C(COC(=O)CCOc2cccc(C)c2)NC(=O)NC1C (centres undefined),-21%,12%,-3%,x,16%,x
CC1CCCN(C(=O)COC(=O)Cc2c(F)cccc2Cl)C1 (centres undefined),29%,u,-6%[46.1 µM],67*,-2%,44*
COc1ccc(S(=O)(=O)N2CCOCC2)cc1C(=O)Nc1ccc(N2CCCCCC2)cc1,-13%,x,x,x,14µM*,x
Cc1nn(CCCC(=O)NCc2ccccc2)c(=O)c2c1sc1ccccc12,-23%,u,u,x,x,x
CCCCOc1ccc(C(=O)NCC(=O)NC2CC2)cc1,5%,-6%,22%,x,13%,x
Cc1nc2scc(-c3ccccc3)c2c(=O)n1/N=C/c1ccco1,-22%,-24%,5%,-9,u,-2
CN(C)CCCOC(=O)c1ccc(Cl)cc1,1%,-3%,7%,13,-3%,11
COCCCn1c(C)nnc1SCC(=O)Nc1cccc(C)c1,-7%,x,x,4,8%,1
CN1CCc2cccc3c2C1Cc1ccc(O)c(O)c1-3 (centres undefined),-14%,0%,16µM*!,1,18%,-1
CC1CCCN(CC(O)COC(c2ccccc2)c2ccccc2)C1 (centres undefined),1%,u,4µM*,-3,u,1
O=C(N/N=C/c1ccc(OC(=O)c2ccco2)cc1)c1ccncc1,-1%,-5%[46.1 µM],6%[46.1 µM],-6,11%,-1
SMILES,FMDV antiviral,LASV entry inh,MARV entry inh,Shiga inhibitor,HCV inhibitor,Cycloheximide cs
O=C(O)CCCN=C1NC2(CCCC2)Cc2ccccc21,-7%,-5%,0%,-5,2%,1
COC(=O)c1ccc(COc2ccc(F)cc2)o1,34%,9%[46.1 µM],0%[46.1 µM],53*,19%,28*
O=C(Nc1ccccc1)C1=C[C@H](C2CC2)C[C@H](OCCCCO)O1,54%,x,x,104*,13%,28*
Nc1nc(Nc2cccc(F)c2)nc(NCc2ccco2)c1[N+](=O)[O-],u,u,u,36,u,13*
COc1ccc(OC)c(NC(=O)Cn2cc(C(=O)c3ccccc3F)c3ccccc32)c1,-25%,u,u,x,x,x
CCc1cccc(NC(=O)C2CCN(c3ncnc4sc(C)c(C)c34)CC2)c1,u,x,x,x,11µM*,x
Cc1ccnc(N2CCC(C(=O)NNC(=O)c3ccncc3)CC2)n1,-5%,4%,8%,-14,9%,-2

# Source: PubChem BioAssay
